# Assay results from PubChem BioAssay AID651642 (Sanford-Burnham Center for Chemical Genomics, 2012).
# Calls of active or inactive are those of the source.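 How the source made its calls: active means average half-effect concentration of 10 µM or less in every one of the four cell panels; inactive means the rest.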
# Tested on: H9c2
# Assay: protection of cardiomyocytes from stress damage, SAR follow-up, cell-based, panel, H9c2 and HL-1, H2O2, 2-deoxyglucose, ATP luminescence (AID 651642)
# Settings: H9c2/HL-1 cardiomyocyte H2O2 oxidative damage, mean of runs, with H2O2
row,SMILES,outcome
1,CCOC(=O)c1cccc(NC(=O)c2cc(-c3cc(OC)c(OC)c(OC)c3)nc3c(Cl)cccc23)c1,inactive
2,CCOC(=O)c1cccc(NC(=O)CNC(=O)c2cc(-c3cc(OC)c(OC)c(OC)c3)nc3ccc(OC)cc23)c1,active
3,CCOC(=O)c1cccc(NC(=O)CNC(=O)c2cc(-c3cc(OC)c(OC)c(OC)c3)nc3ccc(Br)cc23)c1,active
4,CCOC(=O)c1cccc(NC(=O)c2cc(-c3cc(OC)c(OC)c(OC)c3)nc3ccc(Cl)cc23)c1,inactive
5,COc1cc(-c2cc(C(=O)Nc3cccc(C(=O)NCc4ccccc4)c3)c3ccccc3n2)cc(OC)c1OC,active
6,COc1cc(-c2cc(C(=O)Nc3cccc(C(=O)O)c3)c3ccccc3n2)cc(OC)c1OC,inactive
7,COc1cc(-c2cc(C(=O)NCC(=O)Nc3ccc(C(C)=O)cc3)c3cc(C)ccc3n2)cc(OC)c1OC,active
8,COc1cc(-c2cc(C(=O)Nc3cccc(C(C)=O)c3)c3cc(F)ccc3n2)cc(OC)c1OC,active
9,COc1cc(-c2cc(C(=O)NCC(=O)Nc3ccc(C(C)=O)cc3)c3ccccc3n2)cc(OC)c1OC,inactive
10,COc1ccc2c(c1OC)C(=O)N1c3ccccc3C(=O)N(Cc3ccccc3Br)C21 (configuration not stated),inactive
11,CCOC(=O)c1cccc(NC(=O)c2cc(-c3cc(OC)c(OC)c(OC)c3)nc3ccc(F)cc23)c1,inactive
12,COc1ccc2c(c1OC)C(=O)N1c3ccccc3C(=O)N(Cc3ccc(F)cc3)C21 (configuration not stated),inactive
13,CCOC(=O)c1ccc(NC(=O)c2cc(-c3cc(OC)c(OC)c(OC)c3)nc3ccccc23)cc1,inactive
14,COc1cc(-c2cc(C(=O)NCC(=O)Nc3ccc(C(C)=O)cc3)c3cc(F)ccc3n2)cc(OC)c1OC,inactive
15,COc1ccc2c(c1OC)C(=O)N1c3ccccc3C(=O)N(Cc3ccccc3Cl)C21 (configuration not stated),inactive
16,CCOC(=O)c1ccccc1NC(=O)c1cc(-c2cc(OC)c(OC)c(OC)c2)nc2ccccc12,inactive

row,SMILES,outcome
1,CCOC(=O)c1cccc(NC(=O)c2cc(-c3cc(OC)c(OC)c(OC)c3)nc3ccc(Br)cc23)c1,inactive
2,COc1ccc2c(c1OC)C(=O)N1c3ccccc3C(=O)N(Cc3cccc(Cl)c3Cl)C21 (configuration not stated),inactive
3,COC(=O)CNC(=O)c1cc(-c2cc(OC)c(OC)c(OC)c2)nc2ccccc12,inactive
4,COc1cc(-c2cc(C(=O)NCC(=O)Nc3cccc(C(C)=O)c3)c3cc(F)ccc3n2)cc(OC)c1OC,active
5,COc1cc(-c2cc(C(=O)NCC(=O)Nc3cccc(C(C)=O)c3)c3cccc(Cl)c3n2)cc(OC)c1OC,active
6,COc1ccc2c(c1OC)C(=O)N1c3ccccc3C(=O)N(Cc3ccccc3F)C21 (configuration not stated),inactive
7,COc1ccc2nc(-c3cc(OC)c(OC)c(OC)c3)cc(C(=O)NCC(=O)Nc3ccc(C(C)=O)cc3)c2c1,active
8,COc1cc(-c2cc(C(=O)Nc3cccc(C(C)=O)c3)c3ccccc3n2)cc(OC)c1OC,inactive
9,COc1cc(-c2cc(C(=O)NCC(=O)O)c3ccccc3n2)cc(OC)c1OC,inactive
10,COc1cc(-c2cc(C(=O)Nc3cccc(-c4nn[nH]n4)c3)c3ccccc3n2)cc(OC)c1OC,inactive
11,CCOC(=O)c1cccc(NC(=O)c2cc(-c3cc(OC)c(OC)c(OC)c3)nc3cc(Cl)ccc23)c1,inactive
12,COc1ccc2c(c1OC)C(=O)N1c3ccccc3C(=O)N(Cc3cccc(Br)c3)C21 (configuration not stated),inactive
13,COC(=O)CNC(=O)c1cccc(NC(=O)c2cc(-c3cc(OC)c(OC)c(OC)c3)nc3ccccc23)c1,inactive
14,COc1ccccc1CN1C(=O)c2ccccc2N2C(=O)c3c(ccc(OC)c3OC)C12 (configuration not stated),inactive
15,COc1cc(-c2cc(C(=O)Nc3cccc(C(=O)NC4CC4)c3)c3ccccc3n2)cc(OC)c1OC,active
16,CCOC(=O)c1cccc(NC(=O)CNC(=O)c2cc(-c3cc(OC)c(OC)c(OC)c3)nc3ccc(C)cc23)c1,active
